Our source for the binding signal values is PMC12136788.

Sequences and labels used below:
T1: UNK ZnF1-3 (human, UniProt Q9C0B0 31-174)
T1 sequence: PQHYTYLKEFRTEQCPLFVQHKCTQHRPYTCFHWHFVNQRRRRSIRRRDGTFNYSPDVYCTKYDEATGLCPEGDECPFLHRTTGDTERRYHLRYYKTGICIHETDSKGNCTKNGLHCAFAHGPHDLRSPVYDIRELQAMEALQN

B1: chr4:25749455:25749456:-_ENSG00000091490_ENST00000264868|hu_hu|hu_hu_hu_mus_False|48_68 (ssRNA)
RNA: GGGAGUUCUACAGUCCGACGAUCGCACUAUGACCUCUAGAAAAAUCCACAGGGGGAAAAAAUGUAAACCAAUUUACAAUGUUAUCGCCCUCCCUGCGUGUGGAGUGUUUGUCUCAAGGCUCCUUCUAGCUGCUGGAUUUGGGACAACAGAGGAUUGAGCAUCA
B2: chr17:25064881:25064882:-_ENSMUSG00000024163_ENSMUST00000117509|mus_mus|FALSE|FALSE (ssRNA)
RNA: GGGAGUUCUACAGUCCGACGAUCAUAAUGUUCUACCUGGAUCUGGAGUUCUUUCUUCUCUUGUUCCAAGGCAUCUUCAAAUUCGAUGAAUUUCUCCUCGGCCUGUUUGCGCAGCGCCUUCUCGCGCUCGUAUUGCGUGAGCAGCAACAGAGGAUUGAGCAUCA
B3: chr3:51263940:51263941:+_ENSMUSG00000063273_ENSMUST00000029303|mus_hu|FALSE|FALSE (ssRNA)
RNA: GGGAGUUCUACAGUCCGACGAUCGUAAAAUGGAUGCUGUCGAAGUACAUCUUCUAGUUUUAAUAAGUCCACAUAUGAUCUAAGGGUAAUCUUCCUCAUACAGUAUGUAUGAAAGUCAAACUGGUCAUCAGUGAUUUCUAUAAACAACAGAGGAUUGAGCAUCA
B4: 136207635_136207755_6660_3pUTR_ENSMUSG00000028664_ENSMUST00000105845|mouse|control|control (ssRNA)
RNA: GGGAGUUCUACAGUCCGACGAUCGUAUAAGUGUUCUCUGCUACUCUUGUGUCUGCUCAGAAGCAGUGGGUCUAGCACUAAGGAUGUCACUAUUGACCAUAACUUCUUUCCUAGAGAUAAGGUCUUAUGUGGCCCAGGCUGGCUCAACAGAGGAUUGAGCAUCA
B5: chr6:114281168:114281169:-_ENSG00000196591_ENST00000368632|hu_hu|hu_hu_hu_mus_True|8_108 (ssRNA)
RNA: GGGAGUUCUACAGUCCGACGAUCUUCCAUUUUUCUGUAUAAACCAUAAUUUAGCAGCAAGUUAUGAGUCAUCCGGAUUCUAUGAGGCUUCAUGGGAUGACCCUGGCCAUAAUAAUAAUUGCCAAUAUCACAGAUUCAGUAGUACAACAGAGGAUUGAGCAUCA
B6: chr11:60965389:60965390:-_ENSMUSG00000042506_ENSMUST00000041683|mus_hu|FALSE|FALSE (ssRNA)
RNA: GGGAGUUCUACAGUCCGACGAUCCAGCUCCUCAAAAUGGAAGGGGAAAGGAAGAGUAAACAUCUUGGUAAAUAAAGUCUCCAACCACAGCACAGUCAUUGGAAUUUUUUUCUUCAUUUUUAUUUUCAAACUUACAGUAAACAACAACAGAGGAUUGAGCAUCA
B7: chr15:81824118:81824119:-_ENSMUSG00000022472_ENSMUST00000152227|mus_mus|motif|central (ssRNA)
RNA: GGGAGUUCUACAGUCCGACGAUCGAAGGGAACCUUAAGGUCCCUCUGGAAUCUGGAGUCUAGAUCAUAGACUUCGGGGCGGUUGCUGCCCAUGAAAUCCUAGCAGCAUAUCAUUAAGAAAACGCCCACUCACACCCCAACCACCAACAGAGGAUUGAGCAUCA
B8: chr10:114190419:114190420:-_ENSG00000023041_ENST00000369405|hu_hu|FALSE|FALSE (ssRNA)
RNA: GGGAGUUCUACAGUCCGACGAUCGGGCAGGAAUUCAAAGGCAUAUGCAGAAUGGCUUCUCCAUUUCAAAAUGGUAAUAAAAAUAUUUAAAUCAUGGCACUAGGGCACCUUUGAGGAAAAGAACAUCUUAACCAGAGUAGGCUCCAACAGAGGAUUGAGCAUCA
B9: chr20:33097842:33097843:+_ENSG00000078747_ENST00000374864|hu_hu|motif|central (ssRNA)
RNA: GGGAGUUCUACAGUCCGACGAUCAAAAAUAUUAAAUAGCCAAGCCCUAUAGAACUAGGGCCAGGGCUACUUCAAAUAUAACGGUUCUGUAUUUUAAAAAUAUAGGGCAGAAAGCCUUUUGGGUGAUAUUUAUAUAUUUUCACACAACAGAGGAUUGAGCAUCA
B10: chr2:55200753:55200754:-_ENSG00000115310_ENST00000317610|hu_hu|motif|central (ssRNA)
RNA: GGGAGUUCUACAGUCCGACGAUCUUGGAUUUUAGCCAUAGCAUCUUUAACAUUCUUAUUUGCAAGUCCUAGAUAAUGAUCGGUCUGUGCCUGAUGCCGUUCAUAAAUAACAGGAACACUGAAGAGUGAAAUGAGAGCCAAAAUCAACAGAGGAUUGAGCAUCA
B11: chr1:53517203:53517204:+_ENSG00000116171_ENST00000408941|hu_mus|FALSE|FALSE (ssRNA)
RNA: GGGAGUUCUACAGUCCGACGAUCUCAGGAAGAGCUGUUUUAAUUUUCUUUUUAAAUCUUCCAAAAGCAUAUUUUUAUCCCAAACCUAAAUUAUAACAAAUAGCAUUAGAAUUAGAAAAACUUGGAAGAAAGAUAAAUGCAGACCAACAGAGGAUUGAGCAUCA
B12: chr5:180275300:180275301:-_ENSG00000196670_ENST00000512132|hu_mus|motif|central (ssRNA)
RNA: GGGAGUUCUACAGUCCGACGAUCAGUUGUGAUCUUCCUACCACAAACCAUUACUGUUAAGUCUAUAAUUCAUGACCCACGGAUAAACUGAUAUUCCCUGAAACCAUCCUCUCCCUGAAUUUGCCUGUUGGAGGCCCUUCUUGGCAACAGAGGAUUGAGCAUCA
B13: 14087313_14087433_2671_3pUTR_ENSG00000147862_ENST00000380959|human|control|control (ssRNA)
RNA: GGGAGUUCUACAGUCCGACGAUCGGGAAAAUAAAUUCGUUCAAAAUUAUUUUAAAUUCUUUUUAAUCCCCUCAAUUUAGAGUCCAAGGGCUGAAGGACUUAUAAUCAUGAUUCCCCUUUAGAUAUAAAUUUAUAAAUUGCACUCAACAGAGGAUUGAGCAUCA
B14: chr6:38652254:38652255:-_ENSG00000124767_ENST00000373365|hu_hu|hu_hu_hu_mus_False|1_78 (ssRNA)
RNA: GGGAGUUCUACAGUCCGACGAUCCGAGAACUUCAUAGCAGGGAAGUCAAGCUUCUGGAUUAGCGUCAGUCCAAGAACCCUCGUAUAAAAAUCCAGGGACUUCUUAGGAUCCUUAAUUCUUAGCAUCGUUUGCUGCAAUAGAAACAACAGAGGAUUGAGCAUCA
B15: chr17:73267850:73267851:+_ENSMUSG00000024063_ENSMUST00000024857|mus_mus|FALSE|FALSE (ssRNA)
RNA: GGGAGUUCUACAGUCCGACGAUCGAAAUAUACAGACAUGAAGUCCUAGGGGAGGCUGACCCACGCCCUUGUGAUUAAGAAAAACAAAACAAAACAAAACAAACAAACAAACAAAAAAAAACCAGUCACUGAGUCCUGAAUGAGCAACAGAGGAUUGAGCAUCA
B16: 61064472_61067304_1030_3pUTR_ENSG00000119541_ENST00000238497|human|control|control (ssRNA)
RNA: GGGAGUUCUACAGUCCGACGAUCUUCGUUUCUCAAAUCUUCGCCUAAUGGCAGAAUCCAGAACCCAGGGUAUAUUUGUAGCUCCCAGAACCAAAAUUCCAUCAUUGUCUACACCAACCCCUUGCAUUUGCACUAGGAACUCCGCAACAGAGGAUUGAGCAUCA
B17: chr1:135034296:135034297:+_ENSMUSG00000046062_ENSMUST00000052529|mus_hu|FALSE|FALSE (ssRNA)
RNA: GGGAGUUCUACAGUCCGACGAUCUAGCCUAACAUAGACAGGCCAAAUCAUUGAAAUAAAAAAAAUAUAGAAAAACAUAAAAGCCCAUUAACUUCUGAAUUUUGGGAAAGAAACAAGAAAGAGCCCAAAGUUUUCAGAUAGGCACAACAGAGGAUUGAGCAUCA

In all, about 24,000 sequences were measured (“enrichment r”: median about 0.99, highest 2% from about 3.7 on). For the sample, the highest values were picked, then their nearest neighbours and some sequences at random.

The experiment concerns the target T1, UNK ZnF1-3. The experiment can be described thus: nsRBNS (natural sequence RNA bind-n-seq); RBNS binding buffer (assumed for nsRBNS): 25 mM Tris pH 7.5, 150 mM KCl, 3 mM MgCl2, 0.01% Triton X-100, 500 ug/ml BSA, 20 U/ml SUPERase-In, 4 C; UNK is unkempt and MSI1 is Musashi-1; names of the RNAs are library labels; protein concentration not given here; high values mean tight binding.
As for B1, the binding signal came to 1.03 enrichment R.
The figure for B2 is 0.355 enrichment R; for B3 it is 0.873 enrichment R.
In turn, B4 registered a binding signal of 0.733 enrichment R.
The value for B5 was 1.03 enrichment R; that for B6 was 2 enrichment R.
The value for B7 was 1.07 enrichment R; that for B8 was 4.18 enrichment R.
The figure for B9 is 0.982 enrichment R.
On to B10, for which the binding signal stood at 1.53 enrichment R.
The figure for B11 is 1.47 enrichment R.
The value for B12 was 0.806 enrichment R; that for B13 was 4.87 enrichment R; that for B14 was 1.08 enrichment R.
The value for B15 was 4.8 enrichment R.
B16 displayed a binding signal of 1.29 enrichment R.
The figure for B17 is 11.8 enrichment R.
